KCNQ2 block: inhibitors of rat KCNQ2 potassium channel; CHO-K1 KCNQ2, FluxOR thallium flux, 20 min; hits give low values; B-score at 10 µM; 310,000 tested, 1.1% active; AID 2156;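 active means fluorescence ratio B-score at most minus 3 library SDs, with starting brightness B-score within 2 library SDs, cut at about -5.5 in these data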
KCNQ2 enhance: potentiators of rat KCNQ2 potassium channel; CHO-K1 KCNQ2, FluxOR thallium flux fluorescence; hits give high values; B-score at 10 µM; 310,000 tested, 0.54% active; AID 2239;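 active means fluorescence ratio B-score at least 3 SD of library B-scores, with initial fluorescence B-score within 3 of them, cut at about 5.3 in these data; same plate scores as AID 2156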;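 further: B-score of peak minus minimum over baseline fluorescence ratio after K+ and Tl+ stimulus; positive B-score means potentiation of KCNQ2 with more thallium influx and brighter signal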
Kir21 conf inh: confirmation of mouse Kir2.1 potassium channel inhibitors; shares compounds with KCNQ2 enhance; 2,300 tested, 41% active; Tl flux remaining, % of negative control (hits give low values), % at 10 µM; Kir2.1-expressing cells, FluxOR thallium flux fluorescence; hits give low values;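 active means Primary-screen hit whose thallium flux fell at least 3 control SD below untreated wells in both duplicates, with normal baseline fluorescence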;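 further: 0% = blank wells without stimulus and 100% = stimulated no-compound controls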
HEK293 Tl flux: alters thallium flux in parental HEK293 cells, Kir2.1 counter-screen; 2,300 tested, 19% active; shares compounds with KCNQ2 enhance; FluxOR signal as % of negative control (100 = no effect), % at 10 µM; FluxOR thallium flux fluorescence; 0% = unstimulated blank wells; AID 2105;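 active means dye signal at least 3 control SD above or below untreated wells in both duplicates, raw fluorescence within 3, either direction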;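 further: percent is based on the flux ratio of peak minus minimum fluorescence over baseline F0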
CHO-K1 ctr: parental CHO-K1 activity in KCNQ2 potentiator counter-screen. shares compounds with KCNQ2 enhance. parental CHO-K1 cells, FluxOR thallium flux fluorescence; zero = vehicle mean+3SD, 100% = vehicle-minus-blank window. activity increase over 3SD of controls, % at 10 µM. 1,200 tested, 43% active. AID 2282;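 active means signal rise of at least 3 SD above the untreated control mean, in both duplicate wells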;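 further: counter screen of KCNQ2 potentiator hits so any rise reflects channel-independent effects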
KCNQ1 pot spec: tests whether KCNQ2 potentiators also act on human KCNQ1. shares compounds with KCNQ2 enhance. CHO KCNQ1 stable, FluxOR thallium flux fluorescence; beyond 3SD, as % of vehicle-control signal. activation over 3SD threshold, % at 10 µM. 1,200 tested, 28% active. AID 2283;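 active means fluorescence ratio rise of at least 3 SD of vehicle wells above their mean, in both replicate wells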;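 further: 0% = vehicle mean plus 3 SD and 100% = vehicle minus unstimulated blank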
Target sequence (P51787 whole entry, looked up): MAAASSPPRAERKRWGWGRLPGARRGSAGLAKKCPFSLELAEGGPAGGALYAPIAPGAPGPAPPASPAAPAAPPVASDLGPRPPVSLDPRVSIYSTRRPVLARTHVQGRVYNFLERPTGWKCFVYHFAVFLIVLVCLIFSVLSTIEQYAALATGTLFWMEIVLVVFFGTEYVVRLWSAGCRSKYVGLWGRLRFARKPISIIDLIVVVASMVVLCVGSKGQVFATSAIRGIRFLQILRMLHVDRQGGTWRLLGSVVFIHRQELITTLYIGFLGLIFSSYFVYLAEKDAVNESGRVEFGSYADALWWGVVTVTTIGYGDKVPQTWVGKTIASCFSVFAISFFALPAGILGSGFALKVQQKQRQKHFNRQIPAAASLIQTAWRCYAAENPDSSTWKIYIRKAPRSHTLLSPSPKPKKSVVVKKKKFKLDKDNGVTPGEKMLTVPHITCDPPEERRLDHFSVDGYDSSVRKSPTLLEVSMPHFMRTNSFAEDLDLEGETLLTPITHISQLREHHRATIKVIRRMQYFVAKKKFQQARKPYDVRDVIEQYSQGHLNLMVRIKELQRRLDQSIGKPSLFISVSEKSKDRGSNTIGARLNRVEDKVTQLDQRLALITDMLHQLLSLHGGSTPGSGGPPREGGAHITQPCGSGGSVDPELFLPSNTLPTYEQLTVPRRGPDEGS
KCNQ2 pot conf: confirmation of rat KCNQ2 potassium channel potentiators; shares compounds with KCNQ2 enhance; CHO-KCNQ2 cells, FluxOR thallium flux fluorescence; potentiation, less the hit threshold, % at 10 µM; 1,200 tested, 68% active; AID 2287;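 active means fluorescence ratio rising 3 SD or more over the vehicle control mean in both replicates, plus primary screen hit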;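 further: peak minus minimum thallium fluorescence divided by baseline after K/Tl stimulus; 0% = vehicle mean plus 3 SD and 100% = vehicle minus unstimulated blank difference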
Kir21 spec: mouse Kir2.1 off-target activity of KCNQ2 potentiators; shares compounds with KCNQ2 enhance; HEK293 Kir2.1, FluxOR thallium flux fluorescence; activity over 3SD threshold, % at 10 µM; 1,200 tested, 2% active; AID 2345;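 active means fluorescence ratio rise of at least 3 SD above the vehicle-control mean, seen in both replicates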;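 further: 0% = vehicle mean plus 3 SD and 100% = vehicle minus no-stimulus blank window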
KCNQ2 W236L pot: potentiates the retigabine-insensitive rat KCNQ2 W236L mutant channel; shares compounds with KCNQ2 enhance; CHO KCNQ2-W236L, automated patch clamp current; current increase over 3SD of negative controls (%), hits give high values, % at 25 µM; 940 tested, 10% active; AID 2558;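 active means current increase at least 3 SD of the untreated controls above them in both duplicate recordings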
An asterisk follows results filed as active; i = inactive; · = not tested or not shown. Most compounds without a hit are left out; they make up all but 1.6% or so of the library.

SMILES	KCNQ2 block	KCNQ2 enhance	Kir21 conf inh	HEK293 Tl flux	others
COc1ccc(N2CCc3c(C)nc4c(OC)cccc4c32)cc1	i	1.1	·	·
CCc1nc(SCC(=O)c2ccccc2)c2c(=O)n(C)c(=O)n(C)c2n1	i	5.4*	i	i	CHO-K1 ctr=-25;KCNQ1 pot spec=-19;KCNQ2 pot conf=5.8*;Kir21 spec=-23;KCNQ2 W236L pot=i
CSc1ccc2c(c1)N(CCC1CCCCN1C)c1ccccc1S2 (stereo not given)	-5.8*	-5.8	23%*	i
CN(CC(=O)Nc1ncn[nH]1)S(=O)(=O)c1ccc(Cl)cc1	i	·	·	·
CCOc1ccc(C(=O)NN2CCOCC2)cc1	i	0.11	·	·
COc1cccc(C(=O)NC2CC3CCCC(C2)N3S(=O)(=O)c2ccccc2)c1 (stereo not given)	i	·	·	·
Cc1ccc(SCc2c(C#N)c3ccccc3n2C)cc1	i	·	i	i
CC1=NN(c2ccc(Br)cc2)C(=O)/C1=C/c1ccc(-c2ccccc2C(=O)O)o1	i	7.1*	i	i	CHO-K1 ctr=-12;KCNQ1 pot spec=14*;KCNQ2 pot conf=19*;Kir21 spec=-33;KCNQ2 W236L pot=i
COc1ccc(CNC(=O)c2ccc(CS(=O)(=O)c3ccc(Br)cc3)o2)cc1	i	0.03	·	·
COc1ccc(N(CC(=O)NC2CCCCCC2)S(=O)(=O)c2ccc(C)cc2)cc1OC	i	·	·	·
C=C1CCN([C@@H](CC(C)C)C(=O)NCc2ccc(Cl)c(Cl)c2)S(=O)(=O)c2ccccc21	i	·	·	·
CCOC(=O)N1CCN(C(=O)CCNS(=O)(=O)c2ccc3c(c2)c(=O)n(C)c(=O)n3C)CC1	i	0.03	·	·
COc1ccc(C(C(=O)NC(C)(C)C)N(C(=O)CCC(=O)Nc2cc(C)on2)c2cccc(F)c2)cc1 (stereo not given)	i	5.6*	i	i	CHO-K1 ctr=-21;KCNQ1 pot spec=-6;KCNQ2 pot conf=-27;Kir21 spec=-30
CCNCc1cc(Cl)c(OCc2ccccc2)c(OCC)c1	i	·	42%*	i
Cc1cc(S(N)(=O)=O)c(N)c(S(N)(=O)=O)c1	i	0.36	·	·
CC(=O)Nc1ccc(S(=O)(=O)NCCC(=O)OCC(=O)NNC(=O)c2ccccc2)cc1	i	1.5	·	·
CC(C)(C)c1ccc(-c2nc(-c3ccncc3)no2)cc1	i	7*	i	i	CHO-K1 ctr=54*;KCNQ1 pot spec=-13;KCNQ2 pot conf=46*;Kir21 spec=-36;KCNQ2 W236L pot=i
Cc1cccc(NC(=O)c2cccc(S(=O)(=O)NCc3ccccc3)c2)n1	i	·	·	·
COc1cccc(CNc2ccc(C)c(Cl)c2)c1	i	0.05	·	·
CC(=O)c1cccc(NC(=S)N2CCN(S(=O)(=O)c3ccccc3)CC2)c1	i	1.2	·	·
CCCCn1c(-c2csc(CCC)c2)n[nH]c1=S	i	9.1*	i	172%*	CHO-K1 ctr=-14;KCNQ1 pot spec=-14;KCNQ2 pot conf=20*;Kir21 spec=-49;KCNQ2 W236L pot=i
Oc1ccc(/C=N/Nc2nc(N3CCCC3)nc(N3CCCC3)n2)cc1O	i	·	·	·
CC(=O)Nc1cccc(NC(=O)c2ccc(COc3ccccc3)cc2)c1	i	·	·	·
COc1ccc(N/N=C(\C=N\O)C(=O)c2ccc(OC)cc2)cc1	i	·	·	·
CC(C)Cc1nnc(NC(=O)CCC(=O)NC2CCCCCC2)s1	i	1.6	·	·
SMILES	KCNQ2 block	KCNQ2 enhance	Kir21 conf inh	HEK293 Tl flux	others
O=C(Nc1nnc(C2=COCCO2)o1)c1cccc(F)c1	i	2.5	·	·
O=C(Cn1cnc(Cl)c1Cl)c1ccc(F)cc1	i	·	·	·
COc1ccc(C(=O)NCc2cnn(C)c2C)cc1OC1CCN(C(C)C)CC1	i	0.42	·	·
COc1ccc2c(c1)C(C)=CC(C)(C)N2S(=O)(=O)c1ccc(Br)cc1	i	·	·	·
CSCc1ccc(C(=O)N2CCCC(Nc3ccc4c(c3)OCCO4)C2)o1 (stereo not given)	i	0.77	·	·
S=c1nc(-c2ccc(Br)cc2)[nH]c2ccccc12	i	26*	i	452%*	CHO-K1 ctr=-3;KCNQ1 pot spec=-4;KCNQ2 pot conf=40*;Kir21 spec=-8;KCNQ2 W236L pot=i
O=C(CN(Cc1cccs1)C(=O)CNS(=O)(=O)c1ccc(Cl)cc1)NCC1CCCO1 (stereo not given)	i	·	·	·
NC(=O)C1CCN(C(=O)c2cc3c(s2)CCCC3)CC1	i	·	i	i
CC(C)c1ccc(C(C)NCCS(=O)(=O)c2ccc(Cl)cc2)cc1 (stereo not given)	i	·	56%*	i
O=C(CSc1ccc(Cl)cc1)N1N=CCC1c1ccccc1 (stereo not given)	i	·	66%*	i
COc1ccc(CC(=O)Nc2ccc(N3CCCC3)c(C)c2)cc1	i	6.8*	34%*	i	CHO-K1 ctr=9.8*;KCNQ1 pot spec=57*;KCNQ2 pot conf=22*;Kir21 spec=-99;KCNQ2 W236L pot=i
COc1ccc(NC(C)C(=O)N/N=C/c2ccccc2OCc2cccc(Br)c2)cc1 (stereo not given)	i	·	·	·
O=C(CC1C(=O)NCCN1Cc1ccc(F)cc1)NCCCn1cccn1 (stereo not given)	i	·	·	·
CCN1C(=O)[C@@H]2Cc3c([nH]c4ccccc34)C(c3cc(OC)c(OC)c(OC)c3)N2C1=S (stereo not given in full)	i	·	·	·
O=C(Cc1ccc(Cl)c(Cl)c1)NC1CCCCCC1	i	7.2*	i	i	CHO-K1 ctr=-1;KCNQ1 pot spec=0.5*;KCNQ2 pot conf=0.8*;Kir21 spec=-33;KCNQ2 W236L pot=i
Cc1ccc2c(c1)N(C(=O)CCC(=O)NC1CCC(C)CC1)CCO2 (stereo not given)	i	0.78	·	·
O=C(O)CCCC(=O)Nc1ccccc1Oc1ccccc1	i	·	·	·
Cc1cccc(C(=O)NNC(=O)C(=O)NC(C)(C)C)c1	i	3.2	·	·
Cc1ccc(S(=O)(=O)Nc2c(O)ccc3ccccc23)cc1	i	2.4	·	·
O=C1CCCN1CCCNc1nc2c(S(=O)(=O)c3ccc(Br)cc3)nnn2c2ccccc12	i	0.09	·	·
CSc1ncc(Cl)c(C(=O)Nc2nnc(SC/C=C/c3ccccc3)s2)n1	i	5.5*	i	i	CHO-K1 ctr=6.5*;KCNQ1 pot spec=-28;KCNQ2 pot conf=-2;Kir21 spec=-36;KCNQ2 W236L pot=i
Cc1ccc(NC(=O)CSC(N)=O)cc1Cl	i	5.3	i	i	CHO-K1 ctr=-24;KCNQ1 pot spec=-22;KCNQ2 pot conf=3.0*;Kir21 spec=-42;KCNQ2 W236L pot=i
Cc1ccc(C(=O)CC(=O)c2cc(Cl)ccc2O)cc1	i	6*	i	i	CHO-K1 ctr=-18;KCNQ1 pot spec=-30;KCNQ2 pot conf=27*;Kir21 spec=-39;KCNQ2 W236L pot=i
COc1cccc(C(=O)Nc2cccc3ccccc23)c1	i	·	·	·
Nc1nc(C2CCCN2S(=O)(=O)c2ccc(Cl)cc2)cs1 (stereo not given)	i	1.3	62%*	i
COc1cccc(/C=C/C(=O)NCC2CCCCC2)c1	i	·	·	·

Bioassay records as filed in PubChem.
